Results published in PubChem BioAssay (EPA / NIEHS).
The source made the active and inactive calls. The calls were made as follows: active = hit-call score of the fitted dose curve at least 0.9, where 1 is the maximum; inactive = score below 0.9.

What was measured:
[1] = ATG_CRE_CIS: Attagene CIS-FACTORIAL HepG2 Assay for human cAMP Responsive Element (CRE) binding protein 3 (AID 2282926); settings: HepG2 CRE cis-reporter, Attagene multiplexed mRNA; actives raise or lower the signal
How it was run: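 Endogenous CRE-binding activity in HepG2 is reported through a cis-regulated transfected reporter. Following a day of exposure, mRNA levels are determined by reverse transcription PCR and fluorescent fragment analysis; fits run in both directions versus DMSO.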

[2] = ATG_CMV_CIS: Attagene CIS-FACTORIAL HepG2 Assay for human CMV (Internal Marker) (AID 2282928); settings: HepG2 CMV promoter reporter, transcription factor profiling; actives raise or lower the signal;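 also: endpoint acts as a background internal control marker rather than a target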
How it was run: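 CMV internal-marker background readout in transiently transfected HepG2 cells bearing cis-regulated reporter units. Reporter mRNA is measured 24 h after dosing by RT-PCR and capillary electrophoresis, with bidirectional fitting against DMSO.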

[3] = ATG_DR4_LXR_CIS: Attagene CIS-FACTORIAL HepG2 Assay for human Liver X Receptor (LXR), DR4 submotif (AID 2282929); settings: HepG2 Attagene DR4 cis-reporter, mRNA transcription; actives raise or lower the signal
How it was run: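 After transient transfection with multiplexed cis-promoter reporter units, HepG2 cells received test chemicals for 24 h. Reporter mRNA induction, detected by fluorescence after RT-PCR and capillary electrophoresis, was scored relative to DMSO.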

[4] = target: Aryl hydrocarbon receptor (Homo sapiens) (UniProt P35869); test: ATG_Ahr_CIS: Attagene CIS-FACTORIAL HepG2 Assay for human Aryl Hydrocarbon Receptor (Ahr) (AID 2282930); settings: HepG2 AhR cis-factorial reporter transcription; actives raise or lower the signal
Chain of Aryl hydrocarbon receptor (Homo sapiens) (P35869 whole entry, looked up): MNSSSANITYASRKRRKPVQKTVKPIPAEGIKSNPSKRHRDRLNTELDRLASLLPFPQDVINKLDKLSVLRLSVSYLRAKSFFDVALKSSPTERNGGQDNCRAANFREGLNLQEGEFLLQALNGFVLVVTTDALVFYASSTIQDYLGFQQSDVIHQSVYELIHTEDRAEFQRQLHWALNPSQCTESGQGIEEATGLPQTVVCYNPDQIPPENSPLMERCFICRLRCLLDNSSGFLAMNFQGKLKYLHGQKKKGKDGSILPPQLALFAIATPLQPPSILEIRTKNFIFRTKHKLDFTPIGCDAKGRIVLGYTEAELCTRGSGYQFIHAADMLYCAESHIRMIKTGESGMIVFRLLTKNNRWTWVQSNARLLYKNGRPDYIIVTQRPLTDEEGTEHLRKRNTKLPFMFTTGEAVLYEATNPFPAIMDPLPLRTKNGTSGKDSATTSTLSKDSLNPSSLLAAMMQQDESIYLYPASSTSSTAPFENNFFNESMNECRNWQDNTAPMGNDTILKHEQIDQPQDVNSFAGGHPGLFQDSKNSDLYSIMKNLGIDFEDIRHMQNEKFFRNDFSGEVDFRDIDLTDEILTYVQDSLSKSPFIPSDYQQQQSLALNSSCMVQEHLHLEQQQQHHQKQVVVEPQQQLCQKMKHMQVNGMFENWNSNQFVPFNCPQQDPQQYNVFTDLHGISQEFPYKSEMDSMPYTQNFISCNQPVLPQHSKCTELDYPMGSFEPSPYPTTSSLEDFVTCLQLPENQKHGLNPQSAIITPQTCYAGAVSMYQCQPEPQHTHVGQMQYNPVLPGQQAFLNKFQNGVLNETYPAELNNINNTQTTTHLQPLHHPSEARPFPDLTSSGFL
How it was run: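 Endogenous factor activity is tracked through cis-promoter reporter units transfected into HepG2 cells. Transcript levels at 24 h are read by fluorescent RT-PCR and capillary electrophoresis, with activity in either direction scored relative to DMSO.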

[5] = ATG_AP_1_CIS: Attagene CIS-FACTORIAL HepG2 Assay for human Activator Protein 1 (AP-1) (AID 2282931); settings: HepG2 Attagene cis-factorial AP-1 reporter mRNA; actives raise or lower the signal
How it was run: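 After 24 h incubation with test chemical, RNA from transfected HepG2 cells was reverse-transcribed, amplified, fluorescently labelled and digested before capillary electrophoresis. Reporters were driven by cis-regulatory promoters; activity fitted bidirectionally versus DMSO.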

[6] = ATG_AP_2_CIS: Attagene CIS-FACTORIAL HepG2 Assay for human Activator Protein 2 (AP-2) (AID 2282932); settings: HepG2 AP-2 cis-reporter, Attagene transcription factor profiling; actives raise or lower the signal
How it was run: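 HepG2 cells transiently transfected with cis-element reporter units and exposed for 24 h. Reporter mRNA measured by RT-PCR, FAM labelling, HpaI digestion and capillary electrophoresis. Changes in either direction fitted relative to DMSO.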

[7] = ATG_BRE_CIS: Attagene CIS-FACTORIAL HepG2 Assay for human Bone Morphogenetic Protein (BMP) Response Element (BRE) (AID 2282933); settings: HepG2 BMP response element reporter, Attagene transcription factor profiling; actives raise or lower the signal
How it was run: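 Endogenous transcription factor activity at a BMP response element was monitored in transfected HepG2 cells 24 h after dosing. Fluorescent RT-PCR products were resolved by capillary electrophoresis, and activity was fitted in both directions versus DMSO.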

[8] = target: Retinoic acid receptor alpha (Homo sapiens) (UniProt P10276); test: ATG_DR5_RAR_CIS: Attagene CIS-FACTORIAL HepG2 Assay for human Retinoic Acid Receptor Alpha (RARE), DR5 submotif (AID 2282934); settings: HepG2 Attagene cis-factorial RARE DR5 reporter, mRNA; actives raise or lower the signal;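 as to AC50: reporter responds to endogenous RAR alpha beta and gamma in HepG2 not RARA alone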
Chain of Retinoic acid receptor alpha (Homo sapiens) (P10276 whole entry, looked up): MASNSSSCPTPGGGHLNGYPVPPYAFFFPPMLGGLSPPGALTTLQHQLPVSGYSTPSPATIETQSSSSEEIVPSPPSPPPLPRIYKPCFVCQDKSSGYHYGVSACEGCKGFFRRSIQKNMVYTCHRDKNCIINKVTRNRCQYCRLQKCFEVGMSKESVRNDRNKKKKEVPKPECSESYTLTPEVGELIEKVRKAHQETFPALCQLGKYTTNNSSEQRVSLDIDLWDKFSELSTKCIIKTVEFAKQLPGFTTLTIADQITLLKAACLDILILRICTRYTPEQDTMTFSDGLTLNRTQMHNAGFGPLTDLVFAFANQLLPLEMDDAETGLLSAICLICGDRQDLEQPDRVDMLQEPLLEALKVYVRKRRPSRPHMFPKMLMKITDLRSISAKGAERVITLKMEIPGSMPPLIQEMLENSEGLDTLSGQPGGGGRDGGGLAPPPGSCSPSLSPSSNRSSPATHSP
How it was run: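 After 24 h of chemical exposure, transiently transfected HepG2 cells were lysed for total RNA; the DR5-regulated reporter transcript was quantified via RT-PCR and capillary electrophoresis, with activity fitted bidirectionally against DMSO.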

[9] = target: Transcription factor E2F1 (Homo sapiens) (UniProt Q01094); test: ATG_E2F_CIS: Attagene CIS-FACTORIAL HepG2 Assay for human E2F Transcription Factor 1 (AID 2282935); settings: HepG2 Attagene cis-reporter, E2F reporter RNA transcripts; actives raise or lower the signal
Chain of Transcription factor E2F1 (Homo sapiens) (Q01094 whole entry, looked up): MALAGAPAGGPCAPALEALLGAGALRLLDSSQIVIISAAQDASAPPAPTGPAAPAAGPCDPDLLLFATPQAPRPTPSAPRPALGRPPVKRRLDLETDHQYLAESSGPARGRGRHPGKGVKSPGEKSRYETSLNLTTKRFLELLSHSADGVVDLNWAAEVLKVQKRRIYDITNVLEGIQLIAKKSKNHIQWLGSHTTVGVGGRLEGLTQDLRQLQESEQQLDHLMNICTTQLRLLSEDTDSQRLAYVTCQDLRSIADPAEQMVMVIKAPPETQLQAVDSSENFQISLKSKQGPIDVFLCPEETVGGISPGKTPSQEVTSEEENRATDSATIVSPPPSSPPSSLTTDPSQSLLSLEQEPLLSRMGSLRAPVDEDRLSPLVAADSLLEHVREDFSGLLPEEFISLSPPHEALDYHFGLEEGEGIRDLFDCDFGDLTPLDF
How it was run: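 Endogenous E2F1 activity read through cis-promoter reporter units transfected into HepG2. After 24 h compound treatment, reporter mRNA measured by RT-PCR, HpaI digestion and capillary electrophoresis. Bidirectional fit versus DMSO.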

[10] = ATG_E_Box_CIS: Attagene CIS-FACTORIAL HepG2 Assay for human Enhancer Box (E-box) (AID 2282936); settings: HepG2 E-box cis-reporter transcription, actives raise or lower the signal
How it was run: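 HepG2 cells transiently transfected with multiplexed cis-element reporter units, dosed 24 h; reporter mRNA quantified by RT-PCR, 6-FAM labelling, HpaI digestion and capillary electrophoresis. E-box (USF1) signal fitted bidirectionally vs DMSO.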

[11] = ATG_M_61_CIS: Attagene CIS-FACTORIAL HepG2 Assay for M61 Transcription Factor (Internal Marker) (AID 2282937); settings: HepG2 Attagene CIS-FACTORIAL M61 internal marker reporter; actives raise or lower the signal
How it was run: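 Using transiently transfected HepG2 liver cells, reporter transcript levels were assessed 24 h post-dosing by RT-PCR and capillary electrophoresis. Changes in either direction were fitted relative to DMSO controls.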

[12] = ATG_EGR_CIS: Attagene CIS-FACTORIAL HepG2 Assay for human Early Growth Response 1 (EGR1) (AID 2282938); settings: HepG2 Attagene CIS-FACTORIAL EGR reporter mRNA; actives raise or lower the signal
How it was run: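 Fluorescent capillary-electrophoresis signal of reporter cDNA fragments serves as read-out. HepG2 cells bear transiently transfected cis-promoter reporter units and are exposed 24 h; gain- or loss-of-signal is fitted against DMSO.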

[13] = ATG_M_19_CIS: Attagene CIS-FACTORIAL HepG2 Assay for M19 Transcription Factor (Internal Marker) (AID 2282939); settings: HepG2 Attagene CIS-FACTORIAL M19 internal marker reporter; actives raise or lower the signal
How it was run: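 Background-control endpoint from a multiplexed HepG2 reporter panel. Cells carrying cis-regulated reporter constructs are treated 24 h, then reporter transcripts are amplified, fluorescently labelled and sized by capillary electrophoresis. DMSO defines baseline.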

[14] = ATG_ERE_CIS: Attagene CIS-FACTORIAL HepG2 Assay for Estrogen Response Element (ERE) (AID 2282940); settings: HepG2 ERE cis-reporter, Attagene RNA transcript; actives raise or lower the signal
How it was run: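 Cells used were human hepatoma HepG2, transfected with multiple reporter transcription units under cis-regulatory promoters. Reporter mRNA, read 24 h post-dosing via fluorescent RT-PCR products on capillary electrophoresis, was fitted bidirectionally relative to DMSO.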

[15] = ATG_Ets_CIS: Attagene CIS-FACTORIAL HepG2 Assay for human Erythroblast Transformation Specific (ETS) (AID 2282941); settings: HepG2 ETS cis-reporter transcription, actives raise or lower the signal
How it was run: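 HepG2 cells transfected with multiple cis-regulated reporter units measuring endogenous ETS-driven transcription, 24 h after dosing. Reporter mRNA quantified by RT-PCR with capillary electrophoresis; bidirectional fit relative to DMSO.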

[16] = target: Hepatocyte nuclear factor 3-beta (Homo sapiens) (UniProt Q9Y261); test: ATG_FoxA2_CIS: Attagene CIS-FACTORIAL HepG2 Assay for human Forkhead box A2 (FOXA2) (AID 2282942); settings: HepG2 cis-reporter transcription factor activity, 24 h; actives raise or lower the signal
Chain of Hepatocyte nuclear factor 3-beta (Homo sapiens) (Q9Y261 whole entry, looked up, the tested form may be a part): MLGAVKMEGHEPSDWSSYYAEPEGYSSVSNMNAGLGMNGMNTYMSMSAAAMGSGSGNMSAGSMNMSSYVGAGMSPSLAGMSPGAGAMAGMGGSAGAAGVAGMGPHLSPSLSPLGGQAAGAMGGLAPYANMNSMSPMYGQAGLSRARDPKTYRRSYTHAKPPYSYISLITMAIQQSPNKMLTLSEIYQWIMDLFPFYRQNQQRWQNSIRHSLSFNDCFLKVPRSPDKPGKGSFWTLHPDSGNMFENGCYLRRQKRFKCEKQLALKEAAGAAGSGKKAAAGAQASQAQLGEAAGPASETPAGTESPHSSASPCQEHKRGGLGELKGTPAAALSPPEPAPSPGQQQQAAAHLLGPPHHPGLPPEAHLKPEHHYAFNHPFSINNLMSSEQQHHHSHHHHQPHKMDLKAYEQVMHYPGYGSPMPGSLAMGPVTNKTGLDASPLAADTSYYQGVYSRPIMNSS
How it was run: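 Fluorescence signal of reporter cDNA fragments, separated by capillary electrophoresis, reflects endogenous transcription factor activity in transfected HepG2 after 24 h. Both increases and decreases fitted against DMSO.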

[17] = ATG_FoxO_CIS: Attagene CIS-FACTORIAL HepG2 Assay for human Forkhead box O (FoxO) (AID 2282943); settings: HepG2 Attagene cis-reporter, FoxO element, mRNA; actives raise or lower the signal
How it was run: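 Transfected HepG2 reporter cells exposed to test chemical for 24 h; reporter RNA measured by reverse transcription, PCR and fluorescent capillary electrophoresis; curves fitted for increases and decreases against DMSO.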

[18] = ATG_GATA_CIS: Attagene CIS-FACTORIAL HepG2 Assay for human GATA Binding Protein (AID 2282944); settings: HepG2 GATA cis-element reporter, Attagene multiplex mRNA; actives raise or lower the signal
How it was run: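 Endogenous transcription factor activity was captured through cis-promoter-driven reporters in transfected HepG2 cells. After 24 h exposure, reporter transcripts were quantified by RT-PCR with fluorescent capillary electrophoresis, and responses fitted both directions against DMSO.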

[19] = target: CCAAT/enhancer-binding protein beta (Homo sapiens) (UniProt P17676); test: ATG_C_EBP_CIS: Attagene CIS-FACTORIAL HepG2 Assay for human CCAAT/Enhancer Binding Protein (C/EBP) beta (AID 2282927); settings: HepG2 Attagene cis-factorial transcription factor reporter; actives raise or lower the signal
Chain of CCAAT/enhancer-binding protein beta (Homo sapiens) (P17676 whole entry, looked up): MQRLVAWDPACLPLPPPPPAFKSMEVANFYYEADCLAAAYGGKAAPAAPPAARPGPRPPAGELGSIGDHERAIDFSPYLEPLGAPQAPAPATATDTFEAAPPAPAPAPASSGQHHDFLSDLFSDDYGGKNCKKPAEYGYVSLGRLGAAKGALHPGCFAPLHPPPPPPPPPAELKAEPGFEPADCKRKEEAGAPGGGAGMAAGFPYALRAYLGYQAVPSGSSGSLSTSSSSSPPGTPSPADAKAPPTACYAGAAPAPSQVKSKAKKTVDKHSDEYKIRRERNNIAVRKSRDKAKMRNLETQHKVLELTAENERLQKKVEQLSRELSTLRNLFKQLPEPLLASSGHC
How it was run: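 HepG2, transient MRTU transfection, 24 h treatment. RT-PCR plus CE fluorescence; DMSO negative control, bidirectional fit.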

Measured: AC50

C=CCC1=C(C)[C@@H](OC(=O)[C@@H]2[C@@H](C=C(C)C)C2(C)C)CC1=O
active: [1] 7320 nM | [8] 2870 nM
not listed: [19]
inactive: all other assays above

COc1nc(C)nc(NC(=O)NS(=O)(=O)c2ccccc2CCC(F)(F)F)n1
inactive: all assays above

C#CCOS(=O)OC1CCCCC1Oc1ccc(C(C)(C)C)cc1 (stereo not given)
active: [1] 994 nM | [5] 1550 nM | [7] 1160 nM | [12] 1460 nM
not listed: [19]
inactive: all other assays above
